Assay results reported in PubChem BioAssay AID1063 (University of Pittsburgh Molecular Library Screening Center, 2008).
The campaign covered roughly 200,000 compounds. About 18,000 (9%) were called active. Cut-off read from the data, not from the text of the source: active = inhibition above about 50%; inactive = the rest. For the sample, actives were picked, then their nearest neighbours and some compounds at random. Where a SMILES comes first, the peptide text is derived from it. The star is where a group is joined. Bz = O=C(c1ccccc1)*

Assay: Leishmania major promastigote growth inhibition, primary screen (AID 1063);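 note: promastigotes grown with compound for 44 hours at 28 °C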
Conditions: Leishmania major promastigotes, resazurin fluorescence viability; at 10 µM; hits give high values

Row | Structure (SMILES) | inhibition
1 | C#CCNC(=O)C1=C[C@@H](c2ccccc2)[C@H](CCCO)[C@@H](OCC)O1 | -3.12% (inactive)
2 | Cc1ccnc(NC(=O)c2ccc(NC(=O)c3ccco3)cc2)c1 | -2.95% (inactive)
3 | O=C(Nn1cnnc1)c1ccc([N+](=O)[O-])cc1 | -11.1% (inactive)
4 | CC(C)CC(=O)NC(=S)Nc1ccc(F)cc1F | -0.93% (inactive)
5 | COc1ccc(OC)c(C(=O)c2ccc(C(=O)N3CCN(Cc4csc(C)n4)CC3)cc2)c1 | -0.79% (inactive)
6 | CCCCC(CC)CNC(=O)C(=O)C1C(=O)Nc2ccccc21 (configuration not stated) | -2.85% (inactive)
7 | O=C1c2cccnc2C(Nc2ccc(S(=O)(=O)N3CCCCCC3)cc2)N1Cc1ccccc1 (configuration not stated) | 54.9% (active)
8 | O=C(Nc1nnc(Cc2ccc(Cl)cc2)s1)c1cccnc1 | -10.8% (inactive)
9 | O=C(Nc1ccc2c(c1)CCC2)c1cccc(S(=O)(=O)N2CCN(c3ccc(F)cc3)CC2)c1 | 24.5% (inactive)
10 | CCN(CCn1cccn1)Cc1nc(-c2ccc(C(=O)OC)cc2)no1 | 5.81% (inactive)
11 | FC(F)(F)c1cccc(Cc2noc(CN3CCC(N4CCCCC4)CC3)n2)c1 | 82.7% (active)
12 | CC(C)C1Nc2c(C(=O)O)cccc2C(Nc2ccccc2C(=O)O)C1(C)C (configuration not stated) | 0.14% (inactive)
13 | COCCCNC(=O)Cn1c(=O)n(Cc2ccccc2Cl)c(=O)c2cc(OC)c(OC)cc21 | -3.45% (inactive)
14 | c1ccc(-c2nccc(-c3ccc(-n4cnc5ccccc54)cc3)n2)nc1 | 101% (active)
15 | Cc1cc(NC(=O)CSc2nccn2-c2ccc([N+](=O)[O-])cc2)no1 | -2.13% (inactive)
16 | CCN1CN(Cc2ccccc2)CNC1=S | -5.52% (inactive)
17 | Cc1nnc(CN(C)Cc2cn[nH]c2-c2ccc(-c3ccccc3)cc2)o1 | 26.1% (inactive)
18 | C=CCN1C(=O)C(O)(CC(=O)c2ccccn2)c2ccccc21 (configuration not stated) | 3.64% (inactive)
19 | CCOc1ccccc1N1CCN(C(=O)COc2ccc3c(C)cc(=O)oc3c2)CC1 | 43.7% (inactive)
20 | CN(C)S(=O)(=O)N1CCN(c2ccc([N+](=O)[O-])cc2)CC1 | -7.87% (inactive)
21 | N#Cc1ccc(OCc2nnc(-c3ccc([N+](=O)[O-])cc3)o2)cc1 | -3.9% (inactive)
22 | COc1ccc(NC(=O)CCNS(=O)(=O)c2ccc3c(c2)c(=O)n(C)c(=O)n3C)cc1OC | -8.95% (inactive)
23 | COc1ccc(C2CC(c3ccccc3)=NN2C(=O)CSc2nccc(=O)[nH]2)cc1 (configuration not stated) | -0.2% (inactive)

Row | Structure (SMILES) | inhibition
24 | O=C1/C(=C\c2cccnc2)CN(Cc2ccccc2)C/C1=C\c1cccnc1 | 100% (active)
25 | COc1ccc(OC)c(C(=O)c2coc3ccc(OC)cc23)c1 | 6.9% (inactive)
26 | Cc1ccc(-c2cn3cc([N+](=O)[O-])ccc3n2)cc1 | 6.77% (inactive)
27 | O=C(CSc1cccc[n+]1[O-])c1ccc(-c2ccccc2)cc1 | -8.44% (inactive)
28 | CC(/C=N/NC(=O)c1ccncc1)=C\c1ccco1 | -2.49% (inactive)
29 | c1ccc2cc3c(NCCN4CCOCC4)ccnc3cc2c1 | 100% (active)
30 | CN(c1ccccc1)S(=O)(=O)c1cccc(NC(=O)Cc2c(F)cccc2Cl)c1 | 98.4% (active)
31 | COc1ccccc1-c1n[nH]c2c1[C@H](C)CC[C@H]2C(C)C | 62.9% (active)
32 | COc1ccccc1Nc1nc(N)nc(CN(C)C2CCCCC2)n1 | 0.98% (inactive)
33 | CC(=O)c1ccc(NC(=S)NC(=O)CC(C)C)cc1 | -4.65% (inactive)
34 | N#C/C(=C/c1ccc(N2CCOCC2)o1)C(=O)N1CCOCC1 | 54.5% (active)
35 | COc1ccc(N2CCN(C(=O)/C(C#N)=C/c3ccccc3)CC2)cc1 | 6.39% (inactive)
36 | COc1ccc(C)cc1NC(=O)c1ccc(-c2ccc(C(C)=O)cc2)o1 | -4.3% (inactive)
37 | Cc1c(Cc2ccccc2)c(=O)oc2cc(OCC(N)=O)ccc12 | -6.96% (inactive)
38 | CC(C)OC(=O)CN1C(=O)c2ccccc2C1=O | 14.7% (inactive)
39 | O=C(Nc1ccc2c(c1)OCCO2)c1ccc(Cl)c(S(=O)(=O)N2CCCCC2)c1 | -0.95% (inactive)
40 | O=C(NNc1ncnc2c1cnn2-c1ccccc1)c1ccco1 | -5.13% (inactive)
41 | O=C1COc2ccc(C(=O)COC(=O)c3cccnc3Cl)cc2N1 | 11% (inactive)
42 | c1ccc(CC2CCN(c3nc4ccccc4n4cnnc34)CC2)cc1 | 64.6% (active)
43 | CCOc1ccccc1/C=N/NC(=O)CNC(=O)COc1ccccc1 | -1.93% (inactive)
44 | CCN(CC)CCNC(=O)c1ccc(NC(=O)c2c(F)cccc2Cl)cc1 | 7.35% (inactive)
45 | Cc1cc(N)n2nc(-c3ccc(C(C)(C)C)cc3)cc2n1 | 80.3% (active)
46 | CCN1C(=O)/C(=c2\s/c(=C3\Sc4ccccc4N3C)c(=O)n2C)N(C)C1=S | -4.84% (inactive)

Row | Structure (SMILES) | inhibition
47 | COc1ccc(/C=C(\NC(=O)c2ccc(OC)c(OC)c2)C(=O)NCCc2c[nH]c3ccccc23)cc1 | 16% (inactive)
48 | CCN(C(=O)c1ccc(Br)cc1)c1ccccc1 | 3.92% (inactive)
49 | O=C(Cn1cc(-c2nnnn2-c2ccc(Cl)cc2)c(=O)c2ccccc21)c1ccccc1 | -4.69% (inactive)
50 | COc1cccc(C(=O)Nc2nc3ccc(S(C)(=O)=O)cc3s2)c1 | 16% (inactive)
51 | COc1ccc(N2CCN(C(=O)CNS(=O)(=O)c3ccc(C)c(C)c3)CC2)cc1 | 6.23% (inactive)
52 | COc1cc(/C=C2/C(=O)ON=C2C)ccc1OCc1cccc(F)c1 | 53.5% (active)
53 | O=C(O)CC/C(=N\NC(=O)c1ccc(F)cc1)c1ccc(Br)cc1 | -8.88% (inactive)
54 | O=S1(=O)CCN(Cc2ccccc2Cl)CC1 | -4.67% (inactive)
55 | Cc1ccc(-c2cc(C(F)(F)F)n3ncc(C(=O)N4CCCCC4c4cccnc4)c3n2)cc1 (configuration not stated) | 89.6% (active)
56 | C=CCn1c(CC(=O)Nc2cccc(OC)c2)nnc1SCC(=O)NC1CCCCC1 | -2.71% (inactive)
57 | CC(=O)c1ccc2c(c1)c1ccccc1n2CC(C)C | 9.99% (inactive)
58 | COc1ccc(C(=O)COC(=O)c2ccc3ccccc3n2)cc1 | -7.38% (inactive)
59 | O=C(NC1CC1)C1CCCN(C(=O)NC2CCCCC2)C1 (configuration not stated) | 1.82% (inactive)
60 | CCOCCCNCc1ccc(OCc2ccc(F)cc2)c(OC)c1 | 97.1% (active)
61 | Cc1cccc(OCCCC(=O)Nc2ccc(S(=O)(=O)N3CCCC3)cc2)c1 | 44.8% (inactive)
62 | CC(NC(=O)c1ccc(N2CCNCC2)c([N+](=O)[O-])c1)C12CC3CC(CC(C3)C1)C2 (configuration not stated) | 7.22% (inactive)
63 | CC(C)(C)SCCNC(=O)c1cccc([N+](=O)[O-])c1 | 45.2% (inactive)
64 | O=C(NNC(=S)NC(=O)c1cn(-c2ccccc2)nc1-c1ccccc1)c1ccncc1 | 54.9% (active)
65 | Cc1ccc(OCCCC(=O)N2CCOCC2)c(C)c1 | -2.9% (inactive)
66 | O=C(CC(=O)N/N=C\c1ccc(F)cc1)NCCc1ccccc1 | -0.64% (inactive)
67 | CCc1n[nH]c(=S)n1/N=C/c1c[nH]c2ccc(Br)cc12 | 11.7% (inactive)
68 | CCOC(=O)N1CCN(Cc2nc3ccc([N+](=O)[O-])cc3c(=O)n2-c2cccc(OC)c2)CC1 | 8.07% (inactive)
69 | c1ccc(-c2cc(-c3nnc4sc(-c5ccccn5)nn34)[nH]n2)cc1 | 84.6% (active)

Row | Structure (SMILES) | inhibition
70 | C/C(=C\C(=O)c1cccnc1)Nc1ccc(C)c(C)c1 | 20.1% (inactive)
71 | O=C1COc2ccc(C(=O)COC(=O)C3CC(O)CN3S(=O)(=O)c3ccc(Cl)cc3)cc2N1 (configuration not stated) | -7.23% (inactive)
72 | CN(C)CCCN1C(=O)CSC1c1ccc([N+](=O)[O-])cc1 (configuration not stated) | 46.8% (inactive)
73 | CCc1ccc(CN(C)Cc2nc(Cc3ccccc3)no2)nc1 | 14% (inactive)
74 | O=C(N/N=C/C=C/c1ccco1)c1cccs1 | -2.33% (inactive)
75 | Cn1nc(C(F)(F)F)c2cc(C(=O)N3CCOCC3)sc21 | -2.24% (inactive)
76 | COc1cccc(-n2nc(C(=O)N3CCN(Cc4ccccc4)CC3)c3ccccc3c2=O)c1 | -6.17% (inactive)
77 | Cc1ccc(N2NC(=O)/C(=C/C=C/c3ccco3)C2=O)cc1C | 15.2% (inactive)
78 | O=C(NC(Cc1ccccc1)C(=O)N1CCCC1C(=O)O)c1ccccc1 (stereo not drawn) (Bz-Phe-Pro-OH; configuration not given here) | -8.5% (inactive)
79 | Cc1ccc2nc(-c3ccc(SCC(=O)Nc4cc(C)on4)nc3)[nH]c2c1 | 64.8% (active)
80 | CN1CCN(NC(=O)c2ccc(S(=O)(=O)N3CCCCCC3)cc2)CC1 | -0.39% (inactive)
81 | Cc1ccc(-n2ncc3c2ncn2nc(-c4ccco4)nc32)c(C)c1 | -2.03% (inactive)
82 | CCOC(=O)/C(C#N)=C/c1cn(CCC(=O)O)nc1-c1ccc(Br)cc1 | -8.02% (inactive)
83 | CC1CCCN(S(=O)(=O)c2ccc(N(C(=O)c3cnccn3)C(C(=O)NC3CCCCC3)c3cccs3)cc2)C1 (configuration not stated) | 69.2% (active)
84 | N/C(=N\OC(=O)CCC1CCCCC1)c1ccccn1 | -4.7% (inactive)
85 | Cc1cccc(-c2nc3ccccc3c(=O)n2NC(=O)Cc2ccc(Cl)cc2)c1 | 53% (active)
86 | Cc1cccc(NC(=O)Nc2nnc(-c3ccccc3)o2)c1 | 15.9% (inactive)
87 | COc1cc(NC(=O)CN(C)S(=O)(=O)c2ccc3nc(C)sc3c2)cc(OC)c1 | 13% (inactive)
88 | Cc1cccc(N(CC(=O)N2CCOCC2)S(C)(=O)=O)c1 | 0.32% (inactive)
89 | Cn1c(-c2sc3cc(C(F)(F)F)cnc3c2-c2ccccc2)n[nH]c1=S | 84.1% (active)
90 | N#Cc1ccc(CSc2nnc3ccccn23)cc1 | -3.72% (inactive)
91 | OC(CNCC1CCCO1)Cn1c2ccc(Br)cc2c2cc(Br)ccc21 (configuration not stated) | 101% (active)
92 | Cc1ccc(S(=O)(=O)N(C)c2ccc(OCC(=O)NC3=NCCS3)cc2)cc1 | 1.37% (inactive)
